Results on twelve compounds are retold here after PubChem BioAssay (NCI).

This is part of a sample that, as a whole, favours compounds with a hit. Of some 83,000 tested, about 20% had one in any assay.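 Single-dose data. Exposure time 48 hours. Values below 10 considered active.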 A number with no mark means an inactive call. Calls of active or inactive are those of the source.

Some test systems named below: NCI-H23 lung; NCI-H226 lung; NCI-H322M lung; HOP-62 NSCLC; NCI-H460 lung; HOP-92 NSCLC; A549/ATCC NSCLC; 786-0 renal; COLO 205 colon; DU-145 prostate; K-562 leukemia; MALME-3M melanoma; MDA-MB-231 breast; RXF 393 renal; SF-268 CNS; SF-295 CNS; SF-539 CNS; UACC-257 melanoma; M14 melanoma.
Common to all, as to experiment: NCI-60 one-dose screen, 48 h (100 = growth as untreated, 0 = no growth, -100 = all killed)
Holding throughout (conditions): 10 µM unless noted

As for `c1ccc(-c2n(Cc3ccc4ccccc4c3)cc[n+]2Cc2ccc3ccccc3c2)cc1`, the growth in the test with NCI-H23 lung is -38.7% (active); with NCI-H226 lung it was -9.03% (active); in the test with NCI-H322M lung it was 8.84% (active); in the test with HOP-62 NSCLC it was -44.8% (active); in the test on NCI-H460 lung, -78.5% (active); in the test on HOP-92 NSCLC, -69.6% (active). Moreover, the growth was 12.5% in the test on A549/ATCC NSCLC; -80.7% (active) in the test on 786-0 renal; -79.1% (active) in the test with COLO 205 colon; 4.64% (active) in the test on DU-145 prostate; -36.7% (active) in the test on K-562 leukemia; -67.8% (active) in the test on MALME-3M melanoma. Moreover, the growth in the test on MDA-MB-231 breast was -82.7% (active); in the test on RXF 393 renal, -84.7% (active); in the test on SF-268 CNS, -58.2% (active); in the test on SF-295 CNS, -51% (active); in the test with SF-539 CNS, -34.7% (active); in the test with UACC-257 melanoma, -57.1% (active). Besides, in the test on M14 melanoma, the growth was -60.5% (active).

Turning to `COc1cccc(/C=N/Nc2nc3ccccc3s2)c1OC`, the growth is 101% with NCI-H23 lung; 83.3% with NCI-H226 lung; 76% with NCI-H322M lung; 68.8% in the test on HOP-62 NSCLC; 34.5% in the test on NCI-H460 lung; 74.5% in the test on HOP-92 NSCLC. The growth with A549/ATCC NSCLC is 69.1%; in the test with 786-0 renal, 82.1%; in the test with COLO 205 colon, 71.6%; in the test on DU-145 prostate, 98.3%; with K-562 leukemia, 50.9%; in the test on MALME-3M melanoma it was 90.4%. Moreover, the growth with MDA-MB-231 breast was 86.3%; in the test with RXF 393 renal, 97.9%; with SF-268 CNS, 72.7%; in the test on SF-295 CNS, 85.4%; in the test on SF-539 CNS, 74.2%; with UACC-257 melanoma it was 96.4%. In the test with M14 melanoma, the growth was 91.1%.

As for `c1ccc(Nc2ccc(Nc3nc(-c4ccccc4)nc4ccccc34)cc2)cc1`, the growth in the test on NCI-H23 lung was 86.9%; in the test with NCI-H226 lung, 81.2%; in the test with NCI-H322M lung, 90.5%; with HOP-62 NSCLC, 79.8%; with NCI-H460 lung, 83.4%; in the test on HOP-92 NSCLC, 134%. Further, the growth in the test with A549/ATCC NSCLC was 63.2%; in the test on 786-0 renal, 65.7%; in the test with COLO 205 colon, 78.5%; in the test with DU-145 prostate, 75.1%; in the test with K-562 leukemia, 6.16% (active); with MALME-3M melanoma, 109%. Besides, the growth with MDA-MB-231 breast was 63%; with RXF 393 renal it was 83%; with SF-268 CNS, 93.6%; in the test with SF-295 CNS, 55.9%; in the test with SF-539 CNS, 86.2%; in the test with UACC-257 melanoma, 100%. The growth with M14 melanoma is 76%.

As to `CCOC(=O)C1=CCC(n2cc(C)c(=O)[nH]c2=O)O1` (stereo not drawn), the growth in the test with NCI-H23 lung was 102%; with NCI-H226 lung it was 89.5%; with NCI-H322M lung, 101%; in the test with HOP-62 NSCLC it was 104%; in the test with NCI-H460 lung, 114%; with HOP-92 NSCLC it was 65%. For the same compound, the growth in the test on A549/ATCC NSCLC was 96.7%; with 786-0 renal, 105%; in the test with COLO 205 colon it was 90.1%; in the test on DU-145 prostate, 119%; with K-562 leukemia, 99.4%; in the test on MALME-3M melanoma it was 120%. The growth was 97.3% in the test with MDA-MB-231 breast; -5.82% (active) in the test with RXF 393 renal; 117% in the test with SF-268 CNS; 116% with SF-295 CNS; 101% in the test with SF-539 CNS; 96.3% in the test on UACC-257 melanoma. For the same compound, the growth in the test with M14 melanoma was 106%.

Regarding `CCCCCCCC[Si](OCC)(OCC)OCC`, the growth in the test on NCI-H23 lung is 98.2%; in the test with NCI-H226 lung, 96.1%; with NCI-H322M lung, 103%; with HOP-62 NSCLC, 101%; in the test on NCI-H460 lung, 107%; with HOP-92 NSCLC, 88.8%. The growth in the test on A549/ATCC NSCLC is 102%; in the test with 786-0 renal it was 99.3%; with COLO 205 colon, 108%; in the test with DU-145 prostate, 105%; in the test on K-562 leukemia, 99.2%; in the test on MALME-3M melanoma, 91.6%. Also, the growth in the test with MDA-MB-231 breast was 104%; with RXF 393 renal it was 104%; in the test with SF-268 CNS, 104%; in the test on SF-295 CNS, 111%; in the test on SF-539 CNS, 98.8%; with UACC-257 melanoma, 114%. The growth in the test with M14 melanoma is 98.7%.

For `O=C1CSC(c2ccccc2O)N1c1nnc(Cn2ccnc2)o1` (stereo not drawn), the growth in the test with NCI-H23 lung was 67.9%; in the test on NCI-H226 lung, 91.4%; in the test on NCI-H322M lung it was 69.6%; in the test with HOP-62 NSCLC, 67.2%; with NCI-H460 lung, 34.8%; in the test on HOP-92 NSCLC it was 69.1%. In addition, the growth with A549/ATCC NSCLC was 66.5%; in the test on 786-0 renal it was 59.1%; in the test on COLO 205 colon it was 92.6%; in the test with DU-145 prostate, 80.9%; with K-562 leukemia, 43.5%; in the test on MALME-3M melanoma, 101%. Moreover, the growth in the test with MDA-MB-231 breast is 61.6%; with RXF 393 renal it was 74.7%; in the test on SF-268 CNS, 55.7%; in the test with SF-295 CNS, 20.7%; in the test on SF-539 CNS, 55.6%; in the test on UACC-257 melanoma, 78.7%. Further, the growth in the test with M14 melanoma is 59.8%.

In the case of `COc1cnc2c(c1)C(=O)c1c-2n(CCCN2CCNCC2)c(=O)c2cc(F)ccc12`, the growth with NCI-H23 lung was -3.16% (active); in the test with NCI-H226 lung, -57.6% (active); in the test with NCI-H322M lung, 13.7%; with HOP-62 NSCLC, -8.55% (active); in the test with NCI-H460 lung it was -58.4% (active); in the test on HOP-92 NSCLC, -7.94% (active). Also, the growth in the test on A549/ATCC NSCLC is -70.4% (active); in the test on 786-0 renal, -94.3% (active); with COLO 205 colon it was -10.5% (active); in the test on DU-145 prostate, -0.602% (active); in the test with K-562 leukemia, -65.9% (active); with MALME-3M melanoma it was -60.7% (active). Also, the growth in the test on MDA-MB-231 breast was 9.36% (active); in the test with RXF 393 renal, -36% (active); in the test on SF-268 CNS, 6.43% (active); in the test on SF-295 CNS it was 0.838% (active); with SF-539 CNS it was -64.2% (active); with UACC-257 melanoma, 10.8%. For the same compound, the growth with M14 melanoma is -56.7% (active).

For the compound `COc1ccc(C2=NN(C=O)C(c3cccc(Nc4ccnc5cc(Cl)ccc45)c3)C2)cc1` (stereo not drawn), the growth was 23.5% with NCI-H23 lung; 39.7% in the test on NCI-H226 lung; 45.8% with NCI-H322M lung; 13.2% in the test on HOP-62 NSCLC; 14.3% in the test on NCI-H460 lung; 36.9% with HOP-92 NSCLC. Also, the growth is 30.2% in the test with A549/ATCC NSCLC; 28.5% in the test on 786-0 renal; 0.0234% (active) with COLO 205 colon; 33.2% in the test with DU-145 prostate; 6.65% (active) in the test with K-562 leukemia; 25.2% in the test on MALME-3M melanoma. In addition, the growth is 42.4% in the test on MDA-MB-231 breast; 17.2% with RXF 393 renal; 41.2% in the test with SF-268 CNS; 0.467% (active) in the test on SF-295 CNS; 9.03% (active) with SF-539 CNS; 23.2% with UACC-257 melanoma. Also, the growth in the test on M14 melanoma is 19.1%.

For the compound `COc1ccc2nc(NC(=O)CN3CCn4c(nnc4C(F)(F)F)C3)sc2c1`, the growth in the test with NCI-H23 lung is 91.6%; with NCI-H226 lung it was 92.2%; in the test with NCI-H322M lung it was 98.5%; in the test with HOP-62 NSCLC it was 88.1%; in the test on NCI-H460 lung it was 99.5%; in the test on HOP-92 NSCLC it was 101%. Also, the growth in the test with A549/ATCC NSCLC is 88.4%; in the test with 786-0 renal, 96.9%; in the test on COLO 205 colon, 109%; with DU-145 prostate it was 106%; in the test on K-562 leukemia it was 90.5%; in the test with MALME-3M melanoma, 106%. Also, the growth with MDA-MB-231 breast is 96.6%; in the test with RXF 393 renal, 91%; with SF-268 CNS, 93.5%; with SF-295 CNS, 92.5%; in the test with SF-539 CNS, 93.7%; with UACC-257 melanoma, 99.5%. Further, the growth in the test with M14 melanoma is 85.1%.

On to `c1ccc2c(-c3nc4ccccc4[nH]3)cccc2c1`, for which the growth in the test with NCI-H23 lung was 44.2%; in the test with NCI-H226 lung, 79%; with NCI-H322M lung it was 64.5%; in the test on HOP-62 NSCLC, 43%; in the test with NCI-H460 lung it was 15.5%; with HOP-92 NSCLC, 53.3%. Moreover, the growth is 38.6% in the test with A549/ATCC NSCLC; 55.5% in the test with 786-0 renal; 24.6% in the test with COLO 205 colon; 33.6% in the test with DU-145 prostate; 14.5% in the test on K-562 leukemia; 38.1% in the test with MALME-3M melanoma. Also, the growth is 41.4% in the test with MDA-MB-231 breast; 31% in the test with RXF 393 renal; 61.4% in the test with SF-268 CNS; 61.4% in the test with SF-295 CNS; 37.1% in the test with SF-539 CNS; 35.7% in the test on UACC-257 melanoma. The growth with M14 melanoma is 3.75% (active).

For `OCc1n(Cc2ccc3ccccc3c2)cc[n+]1Cc1ccc2ccccc2c1`, the growth is 67.7% with NCI-H23 lung; 61.6% with NCI-H226 lung; 78.9% in the test with NCI-H322M lung; 75% in the test on HOP-62 NSCLC; 53.1% in the test on NCI-H460 lung; -2.81% (active) in the test on HOP-92 NSCLC. The growth was 68.6% with A549/ATCC NSCLC; 80.1% in the test on 786-0 renal; 23.1% in the test with COLO 205 colon; 84.7% with DU-145 prostate; 22.7% with K-562 leukemia; 38.1% with MALME-3M melanoma. Besides, the growth in the test on MDA-MB-231 breast is 51.4%; in the test on RXF 393 renal, 57.3%; in the test on SF-268 CNS, 60.7%; in the test with SF-295 CNS it was 79.2%; in the test on SF-539 CNS it was 68.3%; with UACC-257 melanoma, 18.3%. In addition, in the test on M14 melanoma, the growth is 41.7%.

As for `O=C(NC1CCCCC1)c1ccc(Nc2ncnc3c2cnn3-c2ccccc2)cc1`, the growth was 72% in the test with NCI-H23 lung; 19.1% in the test on NCI-H226 lung; 64% in the test on NCI-H322M lung; -66.5% (active) with HOP-62 NSCLC; 42.2% in the test on NCI-H460 lung; 37.7% in the test with HOP-92 NSCLC. For the same compound, the growth was 16.6% in the test with A549/ATCC NSCLC; 72.1% in the test with 786-0 renal; 65.4% with COLO 205 colon; 54.6% in the test on DU-145 prostate; 73.2% in the test on K-562 leukemia; 2.93% (active) in the test on MALME-3M melanoma. Moreover, the growth with MDA-MB-231 breast is 8.76% (active); in the test with RXF 393 renal, 62.2%; with SF-268 CNS, 36.9%; with SF-295 CNS it was 73.4%; in the test on SF-539 CNS it was 43.7%; with UACC-257 melanoma, 56.5%. Further, the growth in the test on M14 melanoma was 69.1%.
